Assay results as given in the supplement of paper PMC6555819.

Assays:
Experiment in all cases: PBM binding z-score (relative to random genomic background probes); higher = stronger binding; sequences stand for … in GC…GCGATTGACAGCGTAGAATGAAGG
[1] = system: FXR:RXRa (NR concentration 270 nM, RXRa partner concentration 90 nM)
Outline: (§1)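 On custom Agilent 4×180K arrays, double-stranded probes with 34-nt variable regions carried direct-repeat seeds, single-nucleotide variants, half-site ablations or random human genomic background. Ligand-free nuclear receptor dimers were applied for 1 h, and binding was read with antibodies against each partner (one per run). Binding z-scores come from regression-normalized fluorescence, with the random background probes as reference.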

[2] = system: LXRa:RXRa (NR concentration 270 nM, RXRa partner concentration 90 nM)
Outline: as §1

[3] = system: LXRa homodimer (NR concentration 270 nM)
Outline: as §1

[4] = system: LXRb:RXRa (NR concentration 270 nM, RXRa partner concentration 90 nM)
Outline: as §1

[5] = system: LXRb homodimer (NR concentration 270 nM)
Outline: as §1

[6] = system: PPARa:RXRa (NR concentration 270 nM, RXRa partner concentration 90 nM)
Outline: as §1

[7] = system: PPARg:RXRa (NR concentration 180 nM, RXRa partner concentration 90 nM)
Outline: as §1

[8] = system: PPARg:RXRa 270nM:90nM, anti-RXR (NR concentration 270 nM, RXRa partner concentration 90 nM)
Outline: as §1

[9] = system: PPARg:RXRa 30nM:10nM, anti-RXR (NR concentration 30 nM, RXRa partner concentration 10 nM)
Outline: as §1

[10] = system: PPARg:RXRa 90nM:30nM, anti-RXR (NR concentration 90 nM, RXRa partner concentration 30 nM)
Outline: as §1

[11] = system: PPARg:RXRa DBDmut IVT, anti-RXR (DBD mutation: RXRa K156A/R161A, NR concentration 270 nM, RXRa partner concentration 90 nM)
Outline: as §1

[12] = system: PPARg:RXRa IVT, anti-PPARg (NR concentration 270 nM, RXRa partner concentration 90 nM)
Outline: as §1

[13] = system: PPARg DBDmut:RXRa IVT, anti-PPARg (DBD mutation: PPARg1 K132A/R137A, NR concentration 270 nM, RXRa partner concentration 90 nM)
Outline: as §1

[14] = system: PPARg DBDmut IVT, anti-PPARg (DBD mutation: PPARg1 K132A/R137A, NR concentration 270 nM)
Outline: as §1

[15] = system: PPARg homodimer (NR concentration 180 nM)
Outline: as §1

[16] = system: PXR:RXRa (NR concentration 270 nM, RXRa partner concentration 90 nM)
Outline: as §1

[17] = system: PXR homodimer (NR concentration 270 nM)
Outline: as §1

[18] = system: RARa:RXR (NR concentration 270 nM, RXRa partner concentration 90 nM)
Outline: as §1

[19] = system: RARa homodimer (NR concentration 270 nM)
Outline: as §1

[20] = system: RARb:RXRa (NR concentration 270 nM, RXRa partner concentration 90 nM)
Outline: as §1

Sequence | PBM binding z-score [1] | PBM binding z-score [2] | PBM binding z-score [3] | PBM binding z-score [4] | PBM binding z-score [5] | PBM binding z-score [6] | PBM binding z-score [7] | PBM binding z-score [8] | PBM binding z-score [9] | PBM binding z-score [10] | PBM binding z-score [11] | PBM binding z-score [12] | PBM binding z-score [13] | PBM binding z-score [14] | PBM binding z-score [15] | PBM binding z-score [16] | PBM binding z-score [17] | PBM binding z-score [18] | PBM binding z-score [19] | PBM binding z-score [20]
CGTCCAAGGTCAATGCTAGGTTAGTGAAAGCATT | 6.49 | 4.7 | 0.436 | 3.76 | 0.627 | 5.08 | 3.32 | 4.3 | 1.15 | 2.85 | 2.98 | 3.27 | 0.204 | -0.204 | 2.37 | 3.78 | 0.753 | 3.88 | 0.52 | 5.04
GATACAGAGTCAAGGCCAGAGTACGCGTATTGAT | -0.608 | -0.442 | -0.531 | -0.627 | -0.712 | -0.293 | 0.646 | -0.0744 | -0.0806 | -0.0588 | -0.108 | -0.0303 | 0.127 | -0.418 | -0.301 | -0.285 | -0.253 | -0.181 | -1.07 | 0.288
TAACCAAGGTGAAAGGTCGTTGATGCACGCCTTG | 3.72 | 3.34 | 0.422 | 2.69 | 0.0179 | 5.18 | 8.43 | 8.06 | 8.2 | 8.96 | 2.51 | 4.83 | 0.621 | 0.876 | 2.72 | 4.25 | 0.689 | 6.11 | 0.504 | 3.15
CCTGCAAGGTCATGGTCAGCTAATCTACAGTATG | 6.95 | 5.02 | 0.64 | 4.16 | 0.00573 | 5.68 | 4.66 | 5.14 | 2.07 | 3.51 | 2.84 | 3.3 | 1.03 | 1.64 | 3.29 | 4.62 | 0.377 | 5.57 | 1.03 | 5.04
CGTCTAAGTTCAACTAAGGTAACGTAAAGCACGC | 5.42 | 4.54 | 1.66 | 2.8 | 0.991 | 3.67 | 1.24 | 2.06 | 0.533 | 1.24 | 0.256 | 0.683 | 0.378 | 0.759 | 1.95 | 5.04 | 4.82 | 3.08 | 1.48 | 4
TGAATGAGGTAAAAGATCAGGGAACGTGGCGTCG | 0.359 | -0.0204 | -0.712 | -0.13 | -0.307 | 2.5 | 3.68 | 5.02 | 3.41 | 5.53 | 0.669 | 2.02 | 0.836 | -0.202 | 0.305 | -0.0852 | -0.139 | 0.545 | -0.524 | 0.0467
